Measurements taken from PubChem BioAssay AID2685 (National Center for Advancing Translational Sciences (NCATS), 2010).
The campaign covered roughly 320,000 compounds. About 2,100 (0.66%) were called active. Inconclusive results (about 53%) are left out. The sample holds actives, similar compounds and a random draw of the others, so the mix is not that of the screen. Calls come from the whole dose curve; as a rule, active = well fitted inhibition curve with a large enough effect in the signal ratio, with a control signal flat (not every such curve was filed as active); inconclusive = small, poorly fitted or top-dose-only effect, or effect the other way, or a change in a side signal; inactive = flat fitted curve, though single readings scatter; the % refers to the signal ratio.
Potency is the fitted concentration of half-maximal effect.

Assay: qHTS Assay for Lipid Storage Modulators in Drosophila S3 Cells;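 for cell number change: cells counted by Cell Tracker Red CMTPX staining in the red channel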
Conditions: BODIPY lipid droplet fluorescence, 18-24 h, cells fed with added oleic acid; cell number change: measured here: cell count max response; series mostly up to 46.1 µM
Outline: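 Laser-scanning cytometry quantifies lipid droplet accumulation (500–530 nm total intensity; droplet/cell object ratio) in oleic acid-fed (400 uM added) Drosophila S3 cells treated with a concentration series. 20 uM Triacsin C defined 100% inhibition.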
With COc1cccc(CNCCc2ccccc2)c1OC the Potency was “inactive” and the cell number change was 7.84%. With Cc1cccc(-n2c(/C=C/c3ccccn3)nc3ccccc3c2=O)c1 the Potency was “inactive” and the cell number change was -12.4%. In the case of CN1CCN(Cc2nc3ccccc3c(=O)[nH]2)CC1, the Potency is reported as 29.1 µM (active) and the cell number change is reported as -23.1%. For C/C=C1/CC(C)C(C)(O)C(=O)OCC2CCN3CCC(OC1=O)C23 (stereo not given), the Potency was “inactive” and the cell number change was 3.31%. For Cc1cccc(-n2c(/C=C/c3ccc([N+](=O)[O-])o3)nc3ccccc3c2=O)c1, the Potency was 5.17 µM (active) and the cell number change was 9.44%. With [N-]=[N+]=NCc1cn2cccnc2n1 the Potency was “inactive” and the cell number change was -11.7%. In the case of Cc1cccc(-n2c(-c3ccc([N+](=O)[O-])cc3)nc3ccccc3c2=O)c1, the Potency is reported as “inactive” and the cell number change is reported as -0.157%. For COc1ccc(CN2C(=O)NC(=O)/C(=C/c3ccc([N+](=O)[O-])s3)C2=O)cc1, the Potency was “inactive” and the cell number change was 7.76%. In the case of C[C@]12CCC3[C@@H](CC[C@H]4C[C@@H](O)CC[C@]34C)C1CCC2=O (stereo not given in full), the Potency is reported as “inactive” and the cell number change is reported as 15.3%. In the case of O=c1c2ccccc2nc(/C=C/c2ccccn2)n1-c1ccccc1, the Potency is reported as “inactive” and the cell number change is reported as 5.25%. With COc1cccc(CNC2CN3CCC2CC3)c1OC (stereo not given) the Potency was 29.1 µM (active) and the cell number change was -7.47%. With COc1ccc(-n2c(CN3CCOCC3)nc3ccccc3c2=O)c(OC)c1 the Potency was “inactive” and the cell number change was -3.52%. For Fc1ccccc1CNC1CN2CCC1CC2 (stereo not given), the Potency was “inactive” and the cell number change was 4.51%. With C#CC[N+]1(C)[C@@H]2CC(OC(=O)C(CO)c3ccccc3)C[C@H]1C(O)C2 (stereo not given in full) the Potency was “inactive” and the cell number change was 7.57%. In the case of CCN(CC)C(=O)c1ccc(NC(=O)c2cn(-c3ccccc3)nc2-c2ccc(OC)cc2)cc1, the Potency is reported as 2.31 µM (active) and the cell number change is reported as -6.07%. For CCN(CC)C(=O)c1ccc(NC(=O)COc2ccc(-c3nn(C)c(=O)c4ccccc34)cc2)cc1, the Potency was “inactive” and the cell number change was -2.38%. With CCN(CC)C(=O)c1ccc(NC(=O)c2ccc(-c3nn(C)c(=O)c4ccccc34)cc2)cc1 the Potency was “inactive” and the cell number change was 4.89%. With CSc1nc(N2CCN(C)CC2)c2ccccc2n1 the Potency was “inactive” and the cell number change was 12%. In the case of O=C(c1ccc2c(c1)OCO2)C1CCCN(Cc2ccccn2)C1 (stereo not given), the Potency is reported as “inactive” and the cell number change is reported as 1.62%. With COc1ccc(N2CCN(Cc3nc4ccccc4[nH]3)CC2)cc1 the Potency was “inactive” and the cell number change was 15.8%. With Cc1ccc(-n2c(/C=C/c3ccccn3)nc3ccccc3c2=O)cc1 the Potency was 6.51 µM (active) and the cell number change was 27.8%. With Cc1cc(N2CCN(C)CC2)nc2ccccc12 the Potency was “inactive” and the cell number change was 21.8%. For Cc1ccc(N2C(=O)/C(=C/c3ccc(CN(CCC#N)S(C)(=O)=O)o3)C(=O)NC2=S)cc1, the Potency was “inactive” and the cell number change was 9.59%. In the case of Cc1ccccc1-n1c(/C=C/c2ccccn2)nc2ccccc2c1=O, the Potency is reported as “inactive” and the cell number change is reported as 15.7%. With c1ccc(C2CC3CC(c4ccco4)N2O3)cc1 (stereo not given) the Potency was “inactive” and the cell number change was 2.08%.
